Data reported in PubChem BioAssay (NCATS).
Results filed as inconclusive are left out. A call without a number means that no potency is given here. Calls of active or inactive are those of the source. Calls follow the shape of the dose curve; as a rule, active = well fitted inhibition curve with a large enough effect; inconclusive = small, poorly fitted or top-dose-only effect; inactive = no such curve, though single readings can be large or run the other way.

Assay: NS1 protein of Zika virus - qHTS assay to identify small molecule inhibitors in human HEK 293 cells (AID 1347053); also: nearly all actives have a fitted effect of over 55% in size
Details: HEK293 ZIKV MR766 infection, NS1 TR-FRET, 24 h; series mostly up to 46.1 µM
Excerpt: National Center for Advancing Translational Sciences [NCATS]
Johns Hopkins University School of Medicine
The non-structural 1 (NS1) protein of zika virus is known to associate with the viral replication complex. This cell-based TR-FRET ZIKV NS-1 assay measures the increased NS-1 protein in human HEK 293 cells after a 24-hour Zika virus infection by a TR-FRET assay readout. A decrease in the Time-resolved fluorescence energy transfer (TR-FRET) signal in this assay by small molecule treatment indicates an inhibitory effect of the small molecule on the expression of Zika virus NS1 correlating with Zika virus replication.
HEK 293 cells were cultured in EMEM (ATCC, Cat. # 30-2003) medium with 10% fetal bovine serum (GE healthcare Life Sciences, Cat. # SH30071.03), and 1% Pen/Strep (Gibco, Cat. # 15140-122). Cells were seeded in the assay plate and incubated at 37 C with 5% CO2 for 20 hours. Compounds were added to cells and incubated for one hour before addition of ZIKV MR766 strain solution to cells (MOI = 0.5). After an incubation at 37 C for 24 hours, the reagent mixture of TR-FRET ZIKV NS1 assay using two anti-ZIKV NS1 antibodies was added to assay plates. The TR-FRET signals in assay plates were measured using an Envision plate reader (PerkinElmer). Data were normalized by using the cell-containing wells without ZIKV as a negative control (0% NS-1) and wells containing ZIKV infected cells as a positive control (100% NS-1 level).
Potency is read from the fitted curve at half-maximal effect.

Row | SMILES | Potency
1 | O=C(COc1ccc(Cl)cc1)N1CCN(Cc2ccc3c(c2)OCO3)CC1 | inactive
2 | CC1(C)O[C@@H]2C[C@H]3[C@@H]4C[C@H](F)C5=CC(=O)C=C[C@]5(C)[C@H]4[C@@H](O)C[C@]3(C)[C@]2(C(=O)CO)O1 | inactive
3 | CC(=O)OCC(=O)[C@@]1(O)[C@H](C)C[C@H]2[C@@H]3CCC4=CC(=O)C=C[C@]4(C)[C@@]3(F)[C@@H](O)C[C@@]21C | inactive
4 | CCCn1c(=O)[nH]c(=O)c2[nH]cnc21 | inactive
5 | COc1cc2c(cc1OC)C(=O)C(CC1CCN(Cc3ccccc3)CC1)C2 (stereo not given) | inactive
6 | Cc1ccnc(NS(=O)(=O)c2ccc(N)cc2)n1 | inactive
7 | OC[C@H]1O[C@H](O[C@]2(CCl)O[C@H](CCl)[C@@H](O)[C@@H]2O)[C@H](O)[C@@H](O)[C@H]1Cl | inactive
8 | c1ccc(CNCCNCc2ccccc2)cc1 | inactive
9 | CCN1CCC[C@H]1CNC(=O)c1c(OC)ccc(Br)c1OC | inactive
10 | CN1CCN(CCCN2c3ccccc3Sc3ccc(S(=O)(=O)N(C)C)cc32)CC1 | inactive
11 | CN1CCC(=C2c3ccccc3Sc3ccccc32)CC1 | inactive
12 | CC(=O)[C@H]1CC[C@H]2[C@@H]3C[C@H](C)C4=CC(=O)CC[C@]4(C)[C@H]3[C@@H](O)C[C@]12C | inactive
13 | CN(C)CC/C=C1/c2ccccc2COc2ccc(CC(=O)O)cc21 | inactive
14 | CCCSS/C(CCO)=C(\C)N(C=O)Cc1cnc(C)nc1N | inactive
15 | Cc1c(C(C)C)c(=O)n(-c2ccccc2)n1C | inactive
16 | C=C(CC)C(=O)c1ccc(OCC(=O)O)c(Cl)c1Cl | inactive
17 | C[C@]12CC[C@@H]3c4ccc(O)cc4CC[C@H]3[C@@H]1CC[C@@H]2O | inactive
18 | Oc1cc(O)c2c(c1)O[C@H](c1ccc(O)c(O)c1)[C@H](O)C2 | inactive
19 | CN1C2CCC1CC(OC(=O)c1c[nH]c3ccccc13)C2 (stereo not given) | inactive
20 | COC1=CC(=O)C[C@@H](C)[C@]12Oc1c(Cl)c(OC)cc(OC)c1C2=O | inactive

Row | SMILES | Potency
21 | C[C@H]1[C@H](NC(=O)/C(=N/OC(C)(C)C(=O)O)c2csc(N)n2)C(=O)N1S(=O)(=O)O (stereo in doubt) | inactive
22 | C[C@]12C=CC(=O)C=C1[C@@H](F)C[C@@H]1[C@@H]2[C@@H](O)C[C@@]2(C)[C@H]1CC[C@]2(O)C(=O)CO | inactive
23 | NCCC(O)(P(=O)(O)O)P(=O)(O)O | inactive
24 | CC(C)(C)CC(C)(C)c1ccc(OCCOCC[N+](C)(C)Cc2ccccc2)cc1 | 12.6 µM (active)
25 | Cc1cccc(C)c1NC(=O)CN1CCN(CCCC(c2ccc(F)cc2)c2ccc(F)cc2)CC1 | inactive
26 | COc1cc(-c2ccc(=O)[nH]n2)ccc1OC(F)F | inactive
27 | N[C@H](Cc1c[nH]c2ccccc12)C(=O)O | inactive
28 | NC(=O)C(=O)N/N=C/c1ccc([N+](=O)[O-])o1 | inactive
29 | Cc1cc(O)c(C(C)C)cc1Cl | inactive
30 | COc1cccc(CCc2ccccc2OCC(CN(C)C)OC(=O)CCC(=O)O)c1 (stereo not given) | inactive
31 | CC1(C)OC[C@@H](COC(=O)CCc2ccc(OC[C@@H](O)CNCCNC(=O)N3CCOCC3)cc2)O1 | inactive
32 | O=C(Nc1ccc(Oc2ccc(Cl)cc2)c(Cl)c1)c1cc(I)cc(I)c1O | inactive
33 | O=S1(=O)c2cccc3cccc(c23)N1CCCN1CCN(c2ccc(F)cc2)CC1 | inactive
34 | CCCCCCc1ccc(O)cc1O | inactive
35 | COCc1c(C(C)C)nc(C(C)C)c(/C=C/[C@@H](O)C[C@@H](O)CC(=O)O)c1-c1ccc(F)cc1 | inactive
36 | COc1cc2c(cc1OC)[C@@H]1CC(=O)[C@@H](CC(C)C)CN1CC2 | inactive
37 | C[C@]12C=CC(=O)C=C1CC[C@@H]1[C@@H]2[C@@H](O)C[C@@]2(C)[C@H]1CC[C@]2(O)C(=O)CO | inactive
38 | Oc1ccc(O)cc1 | inactive
39 | O=c1[nH]c(=O)n([C@H]2C[C@H](O)[C@@H](CO)O2)cc1C(F)(F)F | inactive
40 | CC/C(=C(/CC)c1ccc(O)cc1)c1ccc(O)cc1 | inactive
